According to PubChem BioAssay:
Inconclusive results are not listed. Calls of active or inactive are those of the source. Unless noted, how the calls were made is not given here.

How the values were obtained:
[1] = molecular target: ATP-dependent translocase ABCB1 (Homo sapiens) (UniProt P08183); test: P-glycoprotein substrate transport blockade – cell-based (AID 377; in the data active means fluorescence slope change above about 50%); conditions: MDR1-expressing cells, fluorescent substrate accumulation slope; stronger effect = higher value; concentration not given here
[2] = viability loss in pontine glioma line – cell-based, SU-DIPG-XIII, MIPE4.0, CellTiter-Glo, qHTS, dose response (AID 1347061; cut-off not given, nearly all actives have AC50 up to about 37 µM;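 further: cells exposed to compound for 48 hours before readout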); conditions: CellTiter-Glo ATP luminescence
[3] = viability loss in pontine glioma line – cell-based, JHH-DIPG-1, MIPE4.0, CellTiter-Glo, qHTS, dose response (AID 1347062; cut-off not given, nearly all actives have AC50 up to about 27 µM;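 on AC50: cells exposed to compound for two days before readout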); conditions: JHH-DIPG-1 viability, CellTiter-Glo ATP luminescence
[4] = viability loss in pontine glioma line – cell-based, SU-DIPG-XIII, MIPE5.0, CellTiter-Glo, qHTS, dose response (AID 1347064; cut-off not given, nearly all actives have AC50 up to about 23 µM;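 on AC50: cells exposed to compound for 48 hours before the viability read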); conditions: CellTiter-Glo ATP luminescence
[5] = viability loss in pontine glioma line – cell-based, SU-DIPG-XXV, MIPE5.0, CellTiter-Glo, qHTS, dose response (AID 1347065; cut-off not given, nearly all actives have AC50 up to about 26 µM;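 further: cells exposed to compound for 48 hours before ATP readout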); conditions: CellTiter-Glo ATP luminescence
[6] = growth inhibition of DIPG cells – cell-based, MIPE4.0 library, CellTiter-Glo luminescence, qHTS (AID 1347066; cut-off not given, nearly all actives have AC50 up to about 30 µM;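 further: cells exposed to compound for 48 hours before readout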); conditions: SU-DIPG-VI viability, CellTiter-Glo ATP luminescence
[7] = growth inhibition of DIPG cells – cell-based, MIPE5.0 library, qHTS (AID 1347068; cut-off not given, nearly all actives have IC50 up to about 30 µM;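 on IC50: cells exposed to compound for 48 hours before viability readout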); conditions: SU-DIPG-XXV viability
[8] = compounds altering circadian rhythm period length – cell-based, LOPAC library, luminescence reporter (AID 2774); conditions: circadian reporter cells, at 7 µM, actives lie on both sides;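 further: values are relative to mean of DMSO wells on each plate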
[9] = system: Hepatitis C virus NS3 helicase; test: blockers of NS3h binding to ssDNA – biochemical, fluorescence polarization, LOPAC1280 library, primary screen (AID 687035; in the data active means inhibition above about 37%); conditions: Purified HCV NS3 helicase, Cy5-dT15 ssDNA binding fluorescence polarization; stronger effect = higher value; concentration not given here
[10] = compounds altering Cy5-DNA-NS3h complex signal – biochemical, LOPAC1280, artefact control for HCV NS3 helicase inhibitor project (AID 687037); conditions: Cy5-DNA-NS3h complex fluorescence interference counterscreen
[11] = system: Neuropilin-2 / VEGF-C interaction (human); test: small molecules blocking Neuropilin-2/VEGF-C interaction – biochemical, microplate binding format, z-score (AID 743281); conditions: microplate NRP2/VEGF-C binding assay; stronger effect = lower value
[12] = system: Aerobactin synthetase IucA (Klebsiella pneumoniae); test: inhibition of K. pneumoniae IucA enzyme – biochemical, Tocris library, absorbance (AID 1345561); conditions: purified IucA enzyme assay, absorbance (OD) read-out; stronger effect = lower value;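 tested at 8 µM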;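 further: 100% = enzyme without compound and 0% = no enzyme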
[13] = viability loss in pontine glioma line – cell-based, SU-DIPG-IV, MIPE4.0, CellTiter-Glo, qHTS, dose response (AID 1347063; cut-off not given, nearly all actives have AC50 up to about 30 µM;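 further: compound exposure lasted 48 hours before the viability readout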); conditions: CellTiter-Glo ATP luminescence
[14] = blockers of cellular phospholipid synthesis – cell-based, LOPAC library, screen 4, primary screen (AID 1347384); conditions: animal cells, phospholipid biosynthesis inhibition screen; at 10 µM
[15] = viability loss in pontine glioma line – cell-based, SU-DIPG-XVII, MIPE5.0, CellTiter-Glo, qHTS, dose response (AID 1347060; cut-off not given, nearly all actives have AC50 up to about 26 µM;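 on AC50: cells exposed to compound for 48 hours before viability readout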); conditions: CellTiter-Glo ATP luminescence
[16] = JHH-DIPG-1 glioma cell viability, MIPE5.0 library, CellTiter-Glo luminescence, qHTS (AID 1347067; cut-off not given, nearly all actives have AC50 up to about 26 µM;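 further: cells exposed to compound for 48 hours before readout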); conditions: JHH-DIPG-1 glioma viability, CellTiter-Glo ATP luminescence
[17] = GFP-Q80 aggregate reduction, neuronal-like cells, cell-based, NGF-treated PC12, GFPQ80 (AID 1614); conditions: PC12 NGF-treated GFP-polyQ80 inclusion reduction;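 further: lower means fewer inclusions and 0 means no inclusions at all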
[18] = compounds altering HSF1 focus formation in cells – imaging, Selleck Cancer Library (AID 1347162; in the data active means plate-normalised HSF1 focus index below about 0.46); conditions: human cells, HSF1 nuclear foci imaging, at 10 µM; SSMD: measured here: HSF1 foci SSMD mean; cell count: measured here: cell number; plate-normalised HSF1 focus index: stronger effect = lower value

Chain of ATP-dependent translocase ABCB1 (Homo sapiens) (P08183 whole entry, looked up): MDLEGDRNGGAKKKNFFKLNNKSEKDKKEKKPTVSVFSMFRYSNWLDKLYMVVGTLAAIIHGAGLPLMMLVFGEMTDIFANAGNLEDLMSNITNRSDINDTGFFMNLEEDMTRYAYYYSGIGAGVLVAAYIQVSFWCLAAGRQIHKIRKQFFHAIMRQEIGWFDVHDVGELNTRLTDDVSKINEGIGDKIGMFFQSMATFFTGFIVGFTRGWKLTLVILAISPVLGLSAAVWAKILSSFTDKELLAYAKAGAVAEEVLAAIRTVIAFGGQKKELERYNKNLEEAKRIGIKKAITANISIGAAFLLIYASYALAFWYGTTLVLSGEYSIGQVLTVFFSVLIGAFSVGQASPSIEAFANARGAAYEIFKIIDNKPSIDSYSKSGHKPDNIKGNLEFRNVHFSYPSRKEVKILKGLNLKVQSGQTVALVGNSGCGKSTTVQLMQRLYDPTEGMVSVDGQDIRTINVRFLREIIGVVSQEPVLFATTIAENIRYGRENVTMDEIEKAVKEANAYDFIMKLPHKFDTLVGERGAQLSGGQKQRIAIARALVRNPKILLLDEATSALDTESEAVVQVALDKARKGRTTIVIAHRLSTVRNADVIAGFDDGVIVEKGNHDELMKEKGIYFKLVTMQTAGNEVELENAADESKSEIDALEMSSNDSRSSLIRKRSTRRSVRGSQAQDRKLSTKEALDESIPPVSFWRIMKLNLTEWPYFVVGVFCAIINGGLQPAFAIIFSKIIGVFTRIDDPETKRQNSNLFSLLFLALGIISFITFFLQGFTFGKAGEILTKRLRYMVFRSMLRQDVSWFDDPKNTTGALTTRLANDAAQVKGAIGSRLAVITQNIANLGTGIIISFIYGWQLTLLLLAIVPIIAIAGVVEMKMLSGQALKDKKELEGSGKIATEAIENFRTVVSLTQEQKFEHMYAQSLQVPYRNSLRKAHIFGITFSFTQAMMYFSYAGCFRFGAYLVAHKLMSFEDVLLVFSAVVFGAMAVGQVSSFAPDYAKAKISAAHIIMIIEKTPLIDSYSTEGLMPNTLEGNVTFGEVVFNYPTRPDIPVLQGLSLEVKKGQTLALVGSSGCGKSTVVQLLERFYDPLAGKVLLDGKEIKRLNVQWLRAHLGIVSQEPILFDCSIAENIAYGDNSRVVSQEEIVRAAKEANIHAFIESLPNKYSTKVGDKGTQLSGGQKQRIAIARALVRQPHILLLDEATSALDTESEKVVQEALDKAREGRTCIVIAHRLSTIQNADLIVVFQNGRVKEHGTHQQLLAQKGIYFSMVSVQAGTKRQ

CC(=O)OCC(=O)[C@@]12OC(C)(C)O[C@@H]1C[C@H]1[C@@H]3C[C@H](F)C4=CC(=O)C=C[C@]4(C)[C@@]3(F)[C@@H](O)C[C@@]12C
inactive: fluorescence slope change [1] 14.5% | outcome [2] | outcome [3] | outcome [4] | outcome [5] | outcome [6] | outcome [7]

CCOC(=O)N1CCC(=C2c3ccc(Cl)cc3CCc3cccnc32)CC1
active: AC50 [13] 18.7 µM
inactive: period change [8] -0.1 h | inhibition [9] 0% | fluorescence ratio (interference) [10] 1 | z-score [11] 0.735 | remaining activity [12] 99.4% | outcome [2] | outcome [3] | outcome [14]

C#C[C@]1(O)CC[C@H]2[C@@H]3CCC4=CC(=O)CC[C@@H]4[C@H]3CC[C@@]21CC
inactive: fluorescence slope change [1] -2.5% | outcome [15] | outcome [2] | outcome [3] | outcome [13] | outcome [6] | outcome [16] | outcome [7]

CCCCc1oc2ccccc2c1C(=O)c1cc(I)c(OCCN(CC)CC)c(I)c1
inactive: period change [8] 0.145 h | inhibition [9] 0% | fluorescence ratio (interference) [10] 0.9 | z-score [11] -0.442 | outcome [14]
active: AC50 [15] 13.2 µM | AC50 [2] 7.43 µM | AC50 [3] 23.5 µM | AC50 [13] 1.05 µM | AC50 [4] 13.2 µM | AC50 [6] 23.5 µM | AC50 [16] 16.6 µM | IC50 [7] 23.5 µM

Nc1nc2ccc(OC(F)(F)F)cc2s1
active: fluorescence slope change [1] 60.6% | IC50 [7] 20.9 µM
inactive: period change [8] 0.11 h | inhibition [9] -3% | fluorescence ratio (interference) [10] 0.9 | z-score [11] 1.45 | remaining activity [12] 83.1% | outcome [15] | outcome [2] | outcome [3] | outcome [4] | outcome [6] | outcome [14]

CN1CCN(CCCN2c3ccccc3Sc3ccc(C(F)(F)F)cc32)CC1
inactive: period change [8] 0.025 h | inhibition [9] -6% | fluorescence ratio (interference) [10] 0.9 | z-score [11] 0.311 | outcome [3] | outcome [6] | outcome [14]
active: fluorescence slope change [1] 134% | AC50 [2] 18.7 µM | AC50 [5] 18.6 µM | AC50 [16] 23.5 µM

C[C@@H](O)[C@H]1C(=O)N2C(C(=O)O)=C(S[C@@H]3CN[C@H](C(=O)N(C)C)C3)[C@H](C)[C@H]12
inactive: z-score [11] -0.132

COc1ccccc1N1CCN(CCCNc2cc(=O)n(C)c(=O)n2C)CC1
inactive: period change [8] 0.18 h | inhibition [9] -4% | fluorescence ratio (interference) [10] 1 | z-score [11] -0.551 | remaining activity [12] 103% | outcome [14]

CN(C)CCOC(c1ccccc1)c1ccccc1
2: inclusion score [17]
inactive: period change [8] -0.01 h | inhibition [9] -1% | fluorescence ratio (interference) [10] 1 | z-score [11] -0.533 | outcome [3] | outcome [4] | outcome [5] | outcome [6] | outcome [16] | outcome [7] | outcome [14]

CC(=O)OCC(=O)[C@@]1(O)CC[C@H]2[C@@H]3CCC4=CC(=O)C=C[C@]4(C)[C@H]3[C@@H](O)C[C@@]21C
inactive: outcome [2] | outcome [3] | outcome [4] | outcome [5] | outcome [6] | outcome [16] | outcome [7]

O=c1n(CCCN2CCN(c3cccc(Cl)c3)CC2)nc2ccccn12
inactive: period change [8] -0.06 h | inhibition [9] 0% | fluorescence ratio (interference) [10] 1 | z-score [11] 0.0689 | outcome [2] | outcome [3] | outcome [13] | outcome [6] | outcome [14]
active: fluorescence slope change [1] 85.5%
2: inclusion score [17]

CC(=O)O[C@]1(C(C)=O)CC[C@H]2[C@@H]3C=C(C)C4=CC(=O)CC[C@]4(C)[C@H]3CC[C@@]21C
7050: cell count [18]
0.639: SSMD [18]
inactive: outcome [4] | outcome [6] | outcome [7] | plate-normalised HSF1 focus index [18] 1.04
active: AC50 [3] 11.8 µM | AC50 [13] 8.33 µM

CCN(CC)CC(=O)Nc1c(C)cccc1C
inactive: period change [8] -0.265 h | inhibition [9] -3% | fluorescence ratio (interference) [10] 1 | z-score [11] 1.47 | outcome [14]
2: inclusion score [17]

O=C1N=C(O)CN1/N=C/c1ccc(-c2ccc([N+](=O)[O-])cc2)o1
active: fluorescence slope change [1] 54.9%
1.5: inclusion score [17]
inactive: remaining activity [12] 110%

COc1cc2nc(N3CCN(C(=O)c4ccco4)CC3)nc(N)c2cc1OC
inactive: inhibition [9] -1% | fluorescence ratio (interference) [10] 0.9 | z-score [11] 0.105 | remaining activity [12] 96.4% | outcome [14]
active: AC50 [13] 26.4 µM | AC50 [6] 14.8 µM

CNC(=O)Oc1ccc2c(c1)[C@]1(C)CCN(C)[C@@H]1N2C
2: inclusion score [17]
inactive: period change [8] 0.16 h | inhibition [9] -2% | fluorescence ratio (interference) [10] 1 | outcome [14]

CC1(C)O[C@@H]2C[C@H]3[C@@H]4C[C@H](F)C5=CC(=O)C=C[C@]5(C)[C@H]4[C@@H](O)C[C@]3(C)[C@]2(C(=O)CO)O1
inactive: fluorescence slope change [1] 24.8% | outcome [15] | outcome [4] | outcome [5] | outcome [16] | outcome [7]
